Results filed as inconclusive are left out. A call without a number means that no potency is given here. Active and inactive are the calls of the source. Unless noted, calls follow the shape of the dose curve; as a rule, active = well fitted curve in the direction sought with a large enough effect; inconclusive = small, poorly fitted or top-dose-only effect, or another doubt; inactive = no such curve, though single readings can be large; an effect the other way counts as inactive or inconclusive.
Experiments:
[1] = qHTS Assay for Identification of Small Molecule Agonists for Thrombopoietin (TPO) Signaling Pathway (AID 917)
Procedure, shortened: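 Murine Ba/F3 cells stably expressing human TPO receptor and a Glycoprotein IIb promoter–luciferase reporter were IL-3-starved overnight, then treated with compounds plus TPO (26 pM final, its EC50) for 24 hrs at 37 C; luminescence was read.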

[2] = target: Pyruvate kinase (Leishmania mexicana) (UniProt Q27686); experiment: qHTS Validation Assay for Inhibitors of Leishmania Mexicana Pyruvate Kinase (AID 945)
Pyruvate kinase (Leishmania mexicana), sequence (Q27686 2-499 E452W): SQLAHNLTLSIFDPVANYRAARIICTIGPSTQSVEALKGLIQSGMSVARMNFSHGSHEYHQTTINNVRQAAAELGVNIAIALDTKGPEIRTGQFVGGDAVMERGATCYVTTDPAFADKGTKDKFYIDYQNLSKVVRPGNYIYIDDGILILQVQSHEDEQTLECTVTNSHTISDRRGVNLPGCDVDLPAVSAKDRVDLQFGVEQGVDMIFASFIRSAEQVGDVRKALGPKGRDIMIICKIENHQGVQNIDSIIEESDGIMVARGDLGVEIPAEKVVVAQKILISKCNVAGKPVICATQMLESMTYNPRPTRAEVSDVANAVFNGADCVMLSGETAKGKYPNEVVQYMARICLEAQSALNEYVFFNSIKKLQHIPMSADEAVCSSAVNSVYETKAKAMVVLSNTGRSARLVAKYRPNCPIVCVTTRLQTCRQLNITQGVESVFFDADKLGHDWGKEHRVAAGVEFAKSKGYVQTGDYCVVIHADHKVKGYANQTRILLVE
Procedure, shortened: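 qHTS eight-point titrations against 0.2 nM LmPYK (E451W) in imidazole buffer pH 7.2 with 0.5 mM PEP, 0.1 mM ADP; 1 h, room temperature. Readout: PKLight luminescence, normalized to neutral DMSO wells.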

[3] = target: Pyruvate kinase PKM (Homo sapiens) (UniProt P14618); experiment: qHTS Assay for Activators of Human Muscle Pyruvate Kinase (AID 954; active = well fitted curve in the direction sought with a large enough effect, not every such curve was filed as active)
Pyruvate kinase PKM (Homo sapiens), sequence (P14618 whole entry, looked up): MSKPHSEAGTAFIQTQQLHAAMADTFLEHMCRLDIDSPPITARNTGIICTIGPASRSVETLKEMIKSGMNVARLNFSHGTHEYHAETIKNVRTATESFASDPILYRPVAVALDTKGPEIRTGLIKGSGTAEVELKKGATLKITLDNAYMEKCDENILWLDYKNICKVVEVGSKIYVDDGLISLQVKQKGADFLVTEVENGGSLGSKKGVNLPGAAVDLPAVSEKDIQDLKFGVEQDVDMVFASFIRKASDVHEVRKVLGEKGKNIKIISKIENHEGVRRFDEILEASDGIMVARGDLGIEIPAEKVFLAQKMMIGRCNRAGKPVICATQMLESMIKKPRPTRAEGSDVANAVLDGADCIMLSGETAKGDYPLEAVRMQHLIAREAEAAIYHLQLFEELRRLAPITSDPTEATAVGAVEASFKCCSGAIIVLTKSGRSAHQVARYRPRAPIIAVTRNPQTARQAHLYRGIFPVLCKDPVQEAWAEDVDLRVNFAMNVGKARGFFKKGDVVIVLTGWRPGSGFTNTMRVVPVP
Procedure, shortened: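 Human PKM2 activity is measured as ATP generation, detected by luciferase-coupled luminescence. The enzyme (0.1 nM) acts on 0.5 mM PEP and 0.1 mM ADP for 1 h at ambient temperature; data are normalized to uninhibited and full-inhibition wells.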

[4] = target: Alpha-galactosidase A (Homo sapiens) (UniProt P06280); experiment: Counterscreen for Glucocerebrosidase Inhibitors: qHTS Assay for Human alpha-Galactosidase at pH 4.5 (AID 992)
Alpha-galactosidase A (Homo sapiens), sequence (P06280 whole entry, looked up): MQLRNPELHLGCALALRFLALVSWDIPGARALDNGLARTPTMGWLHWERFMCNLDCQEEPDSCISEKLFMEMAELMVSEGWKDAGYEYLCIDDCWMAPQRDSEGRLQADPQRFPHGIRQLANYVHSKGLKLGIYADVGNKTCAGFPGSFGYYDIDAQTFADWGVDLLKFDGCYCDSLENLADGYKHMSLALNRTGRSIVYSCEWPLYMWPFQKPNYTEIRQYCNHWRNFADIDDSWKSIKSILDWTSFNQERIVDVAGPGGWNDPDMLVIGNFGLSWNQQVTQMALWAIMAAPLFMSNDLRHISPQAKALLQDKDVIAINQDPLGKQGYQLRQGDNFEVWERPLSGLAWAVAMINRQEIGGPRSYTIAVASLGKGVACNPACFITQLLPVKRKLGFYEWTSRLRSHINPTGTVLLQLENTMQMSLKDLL
Procedure, shortened: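 Quantitative HTS: compounds tested from 0.7 nM up to 77 uM against 2 nM enzyme with 80 uM 4-MU alpha-D-galactopyranoside. The 20 min room-temperature reaction is stopped with 1M NaOH/1M glycine, pH 10.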

[5] = target: alpha-glucosidase (Oryza sativa, rice) (UniProt Q653V4); experiment: Counterscreen for Glucocerebrosidase Inhibitors: qHTS Assay for Rice alpha-Glucosidase at pH 5.0 (AID 997)
Procedure, shortened: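 Rice alpha-glucosidase (4 nM final) with 400 uM 4-methylumbelliferyl-alpha-D-glucopyranoside in citrate buffer pH 5.0, 20 min at room temperature, stopped at pH 10; fluorescence 365/440 nm, compounds 0.7 nM–77 uM, AC50 from Hill fits.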

[6] = target: Guanine nucleotide-binding protein G(i) subunit alpha-1 (Homo sapiens) (UniProt P63096); experiment: qHTS Assay for Inhibitors of RGS12 GoLoco Motif Activity (Green Fluorophore) (AID 879);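 also: negative values mean loss of peptide binding seen as reduced polarization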
Guanine nucleotide-binding protein G(i) subunit alpha-1 (Homo sapiens), sequence (P63096 whole entry, looked up): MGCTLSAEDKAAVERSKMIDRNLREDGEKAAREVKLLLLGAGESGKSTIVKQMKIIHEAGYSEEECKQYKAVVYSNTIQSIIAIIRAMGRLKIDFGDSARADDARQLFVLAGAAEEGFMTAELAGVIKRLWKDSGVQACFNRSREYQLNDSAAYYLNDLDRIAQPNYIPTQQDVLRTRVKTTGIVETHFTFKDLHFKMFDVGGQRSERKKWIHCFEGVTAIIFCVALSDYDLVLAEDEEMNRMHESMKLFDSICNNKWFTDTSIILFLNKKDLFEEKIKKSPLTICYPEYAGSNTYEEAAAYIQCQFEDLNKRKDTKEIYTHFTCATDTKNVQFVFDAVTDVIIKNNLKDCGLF
Procedure, shortened: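 Fluorescence polarization assay: 50 nM Gαi1 with 10 nM FITC-labeled RGS12 GoLoco peptide in 10 mM Tris pH 7.5, 150 mM NaCl, 0.1 mM GDP, 0.05% NP40, 10 min at room temperature with compound.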

CP192 = experiment: qHTS profiling for inhibitors of Plasmodium falciparum proliferation (AID 504749); also: nearly all actives have a fitted effect of over 60% in size; also: potency is read from the fitted curve at half-maximal effect; conditions: P. falciparum in erythrocytes, SYBR Green DNA, 72 h; series mostly up to 28.7 µM
Procedure, shortened: (§1)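 P. falciparum-infected erythrocytes (0.3% parasitemia, 2.5% hematocrit final) were exposed to compounds for 72 h at 37 C in 5% CO2, then lysed with SYBR Green buffer overnight at room temperature; parasite DNA fluorescence was normalized to artemisinin and DMSO controls.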

CP194 = experiment: as above; conditions: P. falciparum in erythrocytes, SYBR Green DNA, 72 h; series mostly up to 12.8 µM
Procedure, shortened: as §1

CP215 = experiment: as above; conditions: P. falciparum in erythrocytes, SYBR Green DNA, 72 h; series mostly up to 28.7 µM
Procedure, shortened: as §1

CP260 = experiment: as above; conditions: P. falciparum in erythrocytes, SYBR Green DNA, 72 h; series mostly up to 12.8 µM
Procedure, shortened: as §1

CP266 = experiment: as above; conditions: P. falciparum in erythrocytes, SYBR Green DNA, 72 h; series mostly up to 28.7 µM
Procedure, shortened: as §1

CP297 = experiment: as above; conditions: P. falciparum in erythrocytes, SYBR Green DNA, 72 h; series mostly up to 12.8 µM
Procedure, shortened: as §1

CP315 = experiment: as above; conditions: P. falciparum in erythrocytes, SYBR Green DNA, 72 h; series mostly up to 12.8 µM
Procedure, shortened: as §1

DIV17 = experiment: as above; conditions: P. falciparum in erythrocytes, SYBR Green DNA, 72 h; series mostly up to 12.8 µM
Procedure, shortened: as §1

GB4 = experiment: as above; conditions: P. falciparum in erythrocytes, SYBR Green DNA, 72 h; series mostly up to 12.8 µM
Procedure, shortened: as §1

W2 = experiment: as above; conditions: P. falciparum in erythrocytes, SYBR Green DNA, 72 h; series mostly up to 12.8 µM
Procedure, shortened: as §1

[7] = S16 Schwann cell PMP22 intronic element firefly luciferase assay (AID 624032); also: nearly all actives have a fitted effect of over 30% in size
Procedure, shortened: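 Rat S16 Schwann cells stably carrying a PMP22 intronic element-driven Fluc reporter were seeded overnight, then exposed to compounds for 24 h at 37 °C. Luminescence was normalized to PTC124 (positive control) and DMSO (0% activity).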

[8] = S16 Schwann cell PMP22 intronic element beta-lactamase assay (AID 624044; calls by dose curve; also: nearly all actives have a fitted effect of over 15% in size)
Procedure, shortened: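 Rat S16 Schwann cells with beta-Lac driven by a PMP22 intronic element, compound-treated 24 h at 37 °C. LiveBLAzer FRET B/G read: 460 nm normalized to potassium clavulanate vs DMSO; 535 nm FRET as viability; concentration-effect curves classified.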

TAB109 = experiment: qHTS profiling for inhibitors of Plasmodium falciparum proliferation (AID 504749); also: nearly all actives have a fitted effect of over 60% in size; also: potency is read from the fitted curve at half-maximal effect; conditions: P. falciparum in erythrocytes, SYBR Green DNA, 72 h; series mostly up to 12.8 µM
Procedure, shortened: as §1

DIV14 = experiment: as above; conditions: P. falciparum in erythrocytes, SYBR Green DNA, 72 h; series mostly up to 12.8 µM
Procedure, shortened: as §1

| Structure (SMILES) | outcome [1] | outcome [2] | outcome [3] | outcome [4] | outcome [5] | Potency [6] | Potency (CP192) | Potency (CP194) | Potency (CP215) | Potency (CP260) | Potency (CP266) | Potency (CP297) | Potency (CP315) | Potency (DIV17) | Potency (GB4) | Potency (W2) | Potency [7] | outcome [8] | Potency (TAB109) | Potency (DIV14) |
| --- | --- | --- | --- | --- | --- | --- | --- | --- | --- | --- | --- | --- | --- | --- | --- | --- | --- | --- | --- | --- |
| CN1Cc2c(N)cccc2[C@H](c2ccccc2)C1 | inactive | inactive | inactive | inactive | inactive | – | – | – | – | – | – | – | – | – | – | – | – | – | – | – |
| CC(C)(C)NC[C@H](O)c1cc(O)cc(O)c1 | inactive | inactive | inactive | inactive | inactive | inactive | inactive | inactive | inactive | inactive | inactive | inactive | inactive | inactive | inactive | inactive | – | – | – | – |
| N[C@H](C(=O)N[C@@H]1C(=O)N2C(C(=O)O)=C(Cl)CS[C@@H]12)c1ccccc1 | inactive | inactive | inactive | inactive | inactive | inactive | – | – | – | – | – | – | – | – | – | – | – | – | – | – |
| C[C@@H]1c2cccc(O)c2C(O)=C2C(=O)[C@@]3(O)C(O)=C(C(N)=O)C(=O)[C@@H](N(C)C)[C@@H]3[C@@H](O)[C@@H]21 | inactive | inactive | inactive | inactive | inactive | inactive | inactive | – | inactive | – | – | – | – | – | – | 4.26 µM (active) | inactive | inactive | – | – |
| C[C@@H](COc1ccccc1)N(CCCl)Cc1ccccc1 | inactive | inactive | – | inactive | inactive | inactive | – | – | – | – | – | – | – | – | – | – | – | – | – | – |
| CC(=O)OCC1=C(C(=O)O)N2C(=O)[C@@H](NC(=O)Cc3cccs3)[C@@H]2SC1 | inactive | inactive | inactive | inactive | inactive | inactive | – | – | – | – | – | – | – | – | – | – | – | – | – | – |
| Cc1cccc(C)c1OC[C@H](C)N | inactive | inactive | inactive | inactive | inactive | inactive | – | – | – | – | – | – | – | – | – | – | – | – | – | – |
| C[C@@H](CCc1ccccc1)NC[C@H](O)c1ccc(O)c(C(N)=O)c1 | – | inactive | inactive | – | inactive | inactive | inactive | inactive | inactive | inactive | inactive | inactive | inactive | – | – | – | inactive | inactive | inactive | – |
| NC(=O)c1cc[n+](CC2=C(C(=O)O)N3C(=O)[C@@H](NC(=O)[C@H](c4ccccc4)S(=O)(=O)[O-])[C@@H]3SC2)cc1 | inactive | inactive | inactive | inactive | inactive | inactive | – | – | – | 1.41 µM (active) | – | 6.42 µM (active) | – | 0.572 µM (active) | 0.907 µM (active) | 0.51 µM (active) | inactive | inactive | 1.41 µM (active) | 0.721 µM (active) |
| C[C@@H]1COc2c(N3CCN(C)CC3)c(F)cc3c(=O)c(C(=O)O)cn1c23 | inactive | inactive | inactive | inactive | inactive | inactive | inactive | inactive | inactive | – | inactive | inactive | inactive | inactive | inactive | – | inactive | – | inactive | inactive |
| O=C(c1ccccc1)c1ccc2n1CC[C@H]2C(=O)O | inactive | inactive | inactive | inactive | inactive | inactive | inactive | inactive | inactive | inactive | – | – | inactive | inactive | inactive | inactive | inactive | inactive | inactive | inactive |
| CC(=O)O[C@]1(C(C)=O)CC[C@@H]2[C@@H]3C=C(Cl)C4=CC(=O)[C@H]5C[C@@H]5[C@]4(C)[C@H]3CC[C@]21C | inactive | inactive | inactive | inactive | inactive | inactive | – | – | – | – | – | – | – | – | – | – | – | – | – | – |
| CN1C(=O)CC[C@@H]1c1cccnc1 | – | inactive | inactive | inactive | inactive | inactive | – | – | – | – | – | – | – | – | – | – | – | – | – | – |
| O=C(O)CNC(=O)[C@@H](CS)Cc1ccccc1 | inactive | inactive | inactive | inactive | inactive | inactive | – | – | – | – | – | – | – | – | – | – | – | – | – | – |
| CC(C)(Oc1ccc([C@@H]2CC2(Cl)Cl)cc1)C(=O)O | inactive | inactive | inactive | inactive | inactive | inactive | – | – | – | – | – | – | – | – | – | – | – | – | – | – |
| CO/N=C(\C(=O)N[C@@H]1C(=O)N2C(C(=O)O)=C(COC(C)=O)CS[C@@H]12)c1csc(N)n1 | inactive | inactive | – | inactive | inactive | inactive | inactive | inactive | inactive | inactive | inactive | inactive | inactive | inactive | inactive | inactive | inactive | inactive | inactive | inactive |
| CO[C@]1(NC(=O)CSCC#N)C(=O)N2C(C(=O)O)=C(CSc3nnnn3C)CS[C@H]21 | inactive | inactive | inactive | inactive | inactive | inactive | inactive | inactive | inactive | inactive | – | – | inactive | inactive | inactive | inactive | inactive | – | inactive | inactive |
| c1ccc([C@@H]2CN3CCSC3=N2)cc1 | inactive | inactive | inactive | inactive | inactive | inactive | – | – | – | – | – | – | – | – | – | – | – | – | – | – |
| C[C@@H](C[N+](C)(C)C)OC(N)=O | inactive | inactive | inactive | inactive | inactive | inactive | – | – | – | – | – | – | – | – | – | – | – | – | – | – |
| CCCN[C@@H](C)C(=O)Nc1ccccc1C | inactive | inactive | inactive | inactive | inactive | inactive | inactive | inactive | inactive | inactive | – | inactive | inactive | inactive | inactive | inactive | inactive | inactive | inactive | inactive |

— PubChem BioAssay (NCATS)
